# Laboratory results reported in PMC7862700, “An all-to-all approach to the identification of sequence-specific readers for epigenetic DNA modifications on cytosine”.
# Tests used:
# Assay in all cases: DAPPL (digital affinity profiling via proximity ligation, sequencing); 10 mM Tris-HCl pH 7.5, 50 mM NaCl, 1 mM DTT, 4% glycerol, room temperature, 30 min; GST-TFs on glutathione beads, 16-mer random dsDNA library, 0.1% formaldehyde crosslink after washing; high values mean tight binding
# FLI1 = target: T1, FLI1 (Homo sapiens, UniProt Q01543 1-452); conditions: protein: recombinant; tags: N-terminal GST; dsDNA, one strand shown
# T1 sequence: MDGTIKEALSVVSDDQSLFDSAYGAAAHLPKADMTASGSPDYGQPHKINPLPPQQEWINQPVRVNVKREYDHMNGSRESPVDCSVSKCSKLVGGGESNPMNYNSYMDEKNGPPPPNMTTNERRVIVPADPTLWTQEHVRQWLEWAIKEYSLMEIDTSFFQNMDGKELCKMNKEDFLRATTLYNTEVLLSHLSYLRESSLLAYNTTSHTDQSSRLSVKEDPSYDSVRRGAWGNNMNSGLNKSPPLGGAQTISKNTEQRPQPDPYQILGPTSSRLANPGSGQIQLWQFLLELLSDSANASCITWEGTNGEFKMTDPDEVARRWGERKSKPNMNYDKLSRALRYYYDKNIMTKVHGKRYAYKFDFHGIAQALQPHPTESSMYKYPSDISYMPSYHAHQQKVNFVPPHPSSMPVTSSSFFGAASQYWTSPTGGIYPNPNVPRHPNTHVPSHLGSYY
# Outline: (§1)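 Each value of binding signal is a hexamer's read frequency for a factor divided by the same hexamer's frequency in the tag-only sample. Barcoded, bead-captured GST fusions of human transcription factors made in yeast were pooled with that sample and incubated with 200 nmole of a random double-stranded 16-mer DNA library in Tris/NaCl/DTT/glycerol buffer at room temperature for 30 min. Washing, 0.1% formaldehyde crosslinking, proximity ligation, PCR and Illumina NextSeq500 sequencing followed.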
# ELK1 = target: T2, ELK1 (Homo sapiens, UniProt P19419 1-428); conditions: protein: recombinant; tags: N-terminal GST; dsDNA, one strand shown
# T2 sequence: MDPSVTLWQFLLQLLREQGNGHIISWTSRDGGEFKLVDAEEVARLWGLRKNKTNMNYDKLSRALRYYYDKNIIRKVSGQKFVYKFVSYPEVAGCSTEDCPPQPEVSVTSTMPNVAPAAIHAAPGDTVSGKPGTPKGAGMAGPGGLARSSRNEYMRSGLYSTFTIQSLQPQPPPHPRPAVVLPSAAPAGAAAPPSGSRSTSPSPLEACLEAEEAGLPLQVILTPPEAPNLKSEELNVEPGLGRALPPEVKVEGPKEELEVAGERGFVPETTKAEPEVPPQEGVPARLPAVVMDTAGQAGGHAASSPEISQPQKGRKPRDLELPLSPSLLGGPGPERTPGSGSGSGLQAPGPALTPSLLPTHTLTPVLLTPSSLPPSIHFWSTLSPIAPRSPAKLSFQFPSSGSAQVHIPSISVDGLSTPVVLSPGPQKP
# Outline: as §1
# GABPA = target: T3, GABPA (Homo sapiens, UniProt Q06546 1-454); conditions: protein: recombinant; tags: N-terminal GST; dsDNA, one strand shown
# T3 sequence: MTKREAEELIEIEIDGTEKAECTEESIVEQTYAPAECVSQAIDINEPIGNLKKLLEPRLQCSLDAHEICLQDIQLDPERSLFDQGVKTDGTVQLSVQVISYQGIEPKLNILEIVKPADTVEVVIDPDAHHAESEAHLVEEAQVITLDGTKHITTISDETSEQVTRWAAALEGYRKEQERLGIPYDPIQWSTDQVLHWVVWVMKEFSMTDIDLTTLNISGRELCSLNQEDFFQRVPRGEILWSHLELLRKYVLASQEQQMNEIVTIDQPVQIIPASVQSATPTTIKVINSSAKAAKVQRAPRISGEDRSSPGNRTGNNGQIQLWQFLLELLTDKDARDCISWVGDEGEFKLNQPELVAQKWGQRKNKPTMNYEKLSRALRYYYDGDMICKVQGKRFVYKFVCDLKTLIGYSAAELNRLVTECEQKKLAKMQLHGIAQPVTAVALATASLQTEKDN
# Outline: as §1
# ERG = target: T4, ERG (Homo sapiens, UniProt P11308 1-479); conditions: protein: recombinant; tags: N-terminal GST; dsDNA, one strand shown
# T4 sequence: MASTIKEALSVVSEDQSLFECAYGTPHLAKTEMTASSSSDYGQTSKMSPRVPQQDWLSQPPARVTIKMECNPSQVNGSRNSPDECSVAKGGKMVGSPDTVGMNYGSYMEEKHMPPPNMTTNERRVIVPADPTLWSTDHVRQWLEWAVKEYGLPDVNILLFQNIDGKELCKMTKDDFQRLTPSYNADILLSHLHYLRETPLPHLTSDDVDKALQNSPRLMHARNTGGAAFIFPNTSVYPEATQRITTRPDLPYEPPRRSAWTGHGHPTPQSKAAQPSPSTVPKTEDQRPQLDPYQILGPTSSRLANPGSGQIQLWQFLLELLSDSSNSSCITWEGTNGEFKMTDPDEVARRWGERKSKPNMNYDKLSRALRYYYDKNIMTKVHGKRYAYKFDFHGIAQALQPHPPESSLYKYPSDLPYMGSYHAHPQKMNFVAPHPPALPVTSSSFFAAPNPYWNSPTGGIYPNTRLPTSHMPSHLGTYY
# Outline: as §1
# ELF1 = ELF1 (Homo sapiens, UniProt P32519 1-619); conditions: protein: recombinant; tags: N-terminal GST; dsDNA, one strand shown
# Outline: as §1
# EHF = target: T5, EHF (Homo sapiens, UniProt Q9NZC4 1-300); conditions: protein: recombinant; tags: N-terminal GST; dsDNA, one strand shown
# T5 sequence: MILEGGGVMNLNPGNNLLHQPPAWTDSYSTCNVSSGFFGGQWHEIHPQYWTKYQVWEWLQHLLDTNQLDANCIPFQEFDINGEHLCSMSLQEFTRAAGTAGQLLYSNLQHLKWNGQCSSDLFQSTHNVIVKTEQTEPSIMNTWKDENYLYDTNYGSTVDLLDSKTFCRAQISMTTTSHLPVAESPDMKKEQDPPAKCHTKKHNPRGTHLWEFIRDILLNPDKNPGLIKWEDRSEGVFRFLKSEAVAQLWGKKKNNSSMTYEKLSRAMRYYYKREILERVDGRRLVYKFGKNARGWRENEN
# Outline: as §1
# SPI1 = SPI1 (Homo sapiens, UniProt P17947 1-270); conditions: protein: recombinant; tags: N-terminal GST; dsDNA, one strand shown
# Outline: as §1
# SPIB = SPIB (Homo sapiens, UniProt Q01892 1-262); conditions: protein: recombinant; tags: N-terminal GST; dsDNA, one strand shown
# Outline: as §1
# ELK3 = target: T6, ELK3 (Homo sapiens, UniProt P41970 1-407); conditions: protein: recombinant; tags: N-terminal GST; dsDNA, one strand shown
# T6 sequence: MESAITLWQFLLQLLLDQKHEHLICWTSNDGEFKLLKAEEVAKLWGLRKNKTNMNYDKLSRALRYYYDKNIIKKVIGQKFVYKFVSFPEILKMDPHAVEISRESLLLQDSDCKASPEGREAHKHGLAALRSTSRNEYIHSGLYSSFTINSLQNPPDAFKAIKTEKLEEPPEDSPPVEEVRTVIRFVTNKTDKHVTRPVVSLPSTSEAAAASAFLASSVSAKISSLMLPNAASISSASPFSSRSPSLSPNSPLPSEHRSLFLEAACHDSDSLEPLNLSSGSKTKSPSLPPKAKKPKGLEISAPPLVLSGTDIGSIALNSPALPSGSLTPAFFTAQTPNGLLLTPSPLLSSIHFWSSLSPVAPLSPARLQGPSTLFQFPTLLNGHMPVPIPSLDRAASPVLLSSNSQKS
# Outline: as §1
# FEV = target: T7, FEV (Homo sapiens, UniProt Q99581 1-238); conditions: protein: recombinant; tags: N-terminal GST; dsDNA, one strand shown
# T7 sequence: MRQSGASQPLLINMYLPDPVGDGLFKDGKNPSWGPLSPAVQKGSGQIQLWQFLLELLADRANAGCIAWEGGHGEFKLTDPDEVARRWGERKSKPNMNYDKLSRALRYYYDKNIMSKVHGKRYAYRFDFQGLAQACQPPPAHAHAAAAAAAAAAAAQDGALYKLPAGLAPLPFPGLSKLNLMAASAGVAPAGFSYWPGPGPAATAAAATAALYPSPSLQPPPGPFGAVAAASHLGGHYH
# Outline: as §1
# ETV5 = ETV5 (Homo sapiens, UniProt P41161 1-510); conditions: protein: recombinant; tags: N-terminal GST; dsDNA, one strand shown
# Outline: as §1
# HSF1 = HSF1 (Homo sapiens, UniProt Q00613 1-529); conditions: protein: recombinant; tags: N-terminal GST; chain copies: 3; dsDNA, one strand shown
# Outline: as §1
# SPIC = target: T8, SPIC (Homo sapiens, UniProt Q8N5J4 1-248); conditions: protein: recombinant; tags: N-terminal GST; dsDNA, one strand shown
# T8 sequence: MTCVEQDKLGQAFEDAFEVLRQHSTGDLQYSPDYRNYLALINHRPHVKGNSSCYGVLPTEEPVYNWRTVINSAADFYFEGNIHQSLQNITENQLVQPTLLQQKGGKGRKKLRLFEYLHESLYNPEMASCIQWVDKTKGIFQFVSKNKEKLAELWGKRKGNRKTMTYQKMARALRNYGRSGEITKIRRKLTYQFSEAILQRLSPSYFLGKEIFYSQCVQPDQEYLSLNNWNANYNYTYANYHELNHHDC
# Outline: as §1
# ELF4 = ELF4 (Homo sapiens, UniProt Q99607 1-663); conditions: protein: recombinant; tags: N-terminal GST; dsDNA, one strand shown
# Outline: as §1
# ELK4 = target: T9, ELK4 (Homo sapiens, UniProt P28324-2 1-405); conditions: protein: recombinant; tags: N-terminal GST; dsDNA, one strand shown
# T9 sequence: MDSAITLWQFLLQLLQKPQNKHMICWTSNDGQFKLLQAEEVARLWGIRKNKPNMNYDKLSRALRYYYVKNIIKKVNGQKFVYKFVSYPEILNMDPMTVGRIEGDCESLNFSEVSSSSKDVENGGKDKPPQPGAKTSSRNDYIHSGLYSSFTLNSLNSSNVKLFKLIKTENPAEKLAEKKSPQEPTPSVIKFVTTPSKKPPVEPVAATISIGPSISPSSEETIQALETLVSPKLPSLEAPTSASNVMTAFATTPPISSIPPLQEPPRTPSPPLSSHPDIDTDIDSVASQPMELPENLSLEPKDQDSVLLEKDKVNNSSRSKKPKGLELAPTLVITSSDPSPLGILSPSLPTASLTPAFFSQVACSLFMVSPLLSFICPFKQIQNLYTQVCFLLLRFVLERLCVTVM
# Outline: as §1
# ETV2 = target: T10, ETV2 (Homo sapiens, UniProt O00321 1-342); conditions: protein: recombinant; tags: N-terminal GST; dsDNA, one strand shown
# T10 sequence: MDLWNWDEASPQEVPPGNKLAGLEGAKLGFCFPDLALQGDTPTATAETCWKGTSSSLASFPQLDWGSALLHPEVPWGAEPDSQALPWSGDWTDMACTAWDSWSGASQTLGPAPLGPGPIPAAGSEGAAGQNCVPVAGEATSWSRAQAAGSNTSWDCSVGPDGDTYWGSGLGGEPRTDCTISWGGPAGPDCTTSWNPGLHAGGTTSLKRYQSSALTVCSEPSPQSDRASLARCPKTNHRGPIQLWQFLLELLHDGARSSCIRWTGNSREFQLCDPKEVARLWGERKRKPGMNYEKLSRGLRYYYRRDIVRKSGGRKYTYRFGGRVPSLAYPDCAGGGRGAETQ
# Outline: as §1
# ELF3 = target: T11, ELF3 (Homo sapiens, UniProt P78545 1-371); conditions: protein: recombinant; tags: N-terminal GST; dsDNA, one strand shown
# T11 sequence: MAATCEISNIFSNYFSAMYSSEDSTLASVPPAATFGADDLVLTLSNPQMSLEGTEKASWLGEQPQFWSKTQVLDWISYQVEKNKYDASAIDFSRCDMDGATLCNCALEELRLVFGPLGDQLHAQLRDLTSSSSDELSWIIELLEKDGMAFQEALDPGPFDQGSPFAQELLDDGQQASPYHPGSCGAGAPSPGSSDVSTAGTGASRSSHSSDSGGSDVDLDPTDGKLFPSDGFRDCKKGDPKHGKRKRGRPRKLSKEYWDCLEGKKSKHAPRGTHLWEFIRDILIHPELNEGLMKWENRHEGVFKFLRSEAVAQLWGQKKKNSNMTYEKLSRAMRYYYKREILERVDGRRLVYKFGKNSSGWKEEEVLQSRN
# Outline: as §1
# CRX = CRX (Homo sapiens, UniProt O43186 1-299); conditions: protein: recombinant; tags: N-terminal GST; dsDNA, one strand shown
# Outline: as §1
# ETV1 = ETV1 (Homo sapiens, UniProt P50549 1-477); conditions: protein: recombinant; tags: N-terminal GST; dsDNA, one strand shown
# Outline: as §1
# Chain of CRX (O43186 whole entry): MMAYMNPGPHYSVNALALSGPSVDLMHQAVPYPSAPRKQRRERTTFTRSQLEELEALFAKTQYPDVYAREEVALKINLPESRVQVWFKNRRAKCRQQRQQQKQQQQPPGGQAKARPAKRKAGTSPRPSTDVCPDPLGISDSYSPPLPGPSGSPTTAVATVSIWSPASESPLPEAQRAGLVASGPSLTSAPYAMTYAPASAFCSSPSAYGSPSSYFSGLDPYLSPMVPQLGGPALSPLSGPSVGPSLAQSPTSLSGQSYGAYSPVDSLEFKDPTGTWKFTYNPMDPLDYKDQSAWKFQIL
# Chain of ETV1 (P50549 whole entry): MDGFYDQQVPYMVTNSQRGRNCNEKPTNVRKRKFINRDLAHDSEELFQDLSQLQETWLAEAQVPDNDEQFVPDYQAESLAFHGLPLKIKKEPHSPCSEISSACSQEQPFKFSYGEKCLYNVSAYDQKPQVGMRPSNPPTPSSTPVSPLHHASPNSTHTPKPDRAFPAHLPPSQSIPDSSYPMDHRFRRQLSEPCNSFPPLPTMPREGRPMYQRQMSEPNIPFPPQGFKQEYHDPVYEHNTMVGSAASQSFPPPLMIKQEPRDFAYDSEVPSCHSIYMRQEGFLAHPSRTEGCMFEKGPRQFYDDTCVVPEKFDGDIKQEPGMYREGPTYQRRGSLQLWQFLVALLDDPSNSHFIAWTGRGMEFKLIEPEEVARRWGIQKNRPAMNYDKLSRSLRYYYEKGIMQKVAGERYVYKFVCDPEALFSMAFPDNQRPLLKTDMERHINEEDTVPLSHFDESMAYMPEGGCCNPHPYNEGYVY
# Chain of ETV5 (P41161 whole entry): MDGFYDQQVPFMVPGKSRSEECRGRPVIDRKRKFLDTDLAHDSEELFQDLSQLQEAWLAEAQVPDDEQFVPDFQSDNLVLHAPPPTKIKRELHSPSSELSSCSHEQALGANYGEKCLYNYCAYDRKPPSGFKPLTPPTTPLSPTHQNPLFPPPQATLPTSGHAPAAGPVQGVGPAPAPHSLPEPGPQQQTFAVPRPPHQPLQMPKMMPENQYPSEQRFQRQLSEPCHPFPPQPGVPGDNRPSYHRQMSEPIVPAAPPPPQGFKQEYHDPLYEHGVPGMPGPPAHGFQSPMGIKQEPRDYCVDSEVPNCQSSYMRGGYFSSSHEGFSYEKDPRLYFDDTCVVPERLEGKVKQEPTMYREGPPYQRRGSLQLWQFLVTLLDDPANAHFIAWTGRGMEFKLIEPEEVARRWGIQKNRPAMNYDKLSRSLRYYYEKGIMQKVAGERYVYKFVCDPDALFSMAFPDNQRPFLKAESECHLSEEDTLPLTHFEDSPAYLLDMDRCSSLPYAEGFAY
# Chain of SPIB (Q01892 whole entry): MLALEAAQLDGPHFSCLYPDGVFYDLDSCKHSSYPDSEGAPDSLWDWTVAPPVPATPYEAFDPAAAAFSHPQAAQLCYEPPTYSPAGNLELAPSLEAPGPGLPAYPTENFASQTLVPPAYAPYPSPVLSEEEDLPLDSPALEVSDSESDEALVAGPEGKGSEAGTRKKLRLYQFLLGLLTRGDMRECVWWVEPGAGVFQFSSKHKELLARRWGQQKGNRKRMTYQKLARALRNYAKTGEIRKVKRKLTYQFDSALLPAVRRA
# Chain of ELF1 (P32519 whole entry): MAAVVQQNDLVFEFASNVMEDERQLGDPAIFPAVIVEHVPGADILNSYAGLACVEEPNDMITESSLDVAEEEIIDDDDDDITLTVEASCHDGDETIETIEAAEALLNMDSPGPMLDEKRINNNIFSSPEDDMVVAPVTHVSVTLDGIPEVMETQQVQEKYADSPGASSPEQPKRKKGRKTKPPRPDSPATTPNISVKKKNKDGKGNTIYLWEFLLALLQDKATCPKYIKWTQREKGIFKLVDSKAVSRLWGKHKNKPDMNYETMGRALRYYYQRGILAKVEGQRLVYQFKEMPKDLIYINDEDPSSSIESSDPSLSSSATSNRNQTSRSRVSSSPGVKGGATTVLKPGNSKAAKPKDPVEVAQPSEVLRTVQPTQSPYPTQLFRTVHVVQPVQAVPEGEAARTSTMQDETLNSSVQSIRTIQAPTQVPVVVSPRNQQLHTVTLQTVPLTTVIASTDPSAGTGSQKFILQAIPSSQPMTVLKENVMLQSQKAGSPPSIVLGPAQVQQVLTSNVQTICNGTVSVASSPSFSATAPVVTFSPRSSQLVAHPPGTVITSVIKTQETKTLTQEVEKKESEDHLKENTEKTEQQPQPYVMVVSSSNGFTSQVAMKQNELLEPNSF
# Chain of HSF1 (Q00613 whole entry): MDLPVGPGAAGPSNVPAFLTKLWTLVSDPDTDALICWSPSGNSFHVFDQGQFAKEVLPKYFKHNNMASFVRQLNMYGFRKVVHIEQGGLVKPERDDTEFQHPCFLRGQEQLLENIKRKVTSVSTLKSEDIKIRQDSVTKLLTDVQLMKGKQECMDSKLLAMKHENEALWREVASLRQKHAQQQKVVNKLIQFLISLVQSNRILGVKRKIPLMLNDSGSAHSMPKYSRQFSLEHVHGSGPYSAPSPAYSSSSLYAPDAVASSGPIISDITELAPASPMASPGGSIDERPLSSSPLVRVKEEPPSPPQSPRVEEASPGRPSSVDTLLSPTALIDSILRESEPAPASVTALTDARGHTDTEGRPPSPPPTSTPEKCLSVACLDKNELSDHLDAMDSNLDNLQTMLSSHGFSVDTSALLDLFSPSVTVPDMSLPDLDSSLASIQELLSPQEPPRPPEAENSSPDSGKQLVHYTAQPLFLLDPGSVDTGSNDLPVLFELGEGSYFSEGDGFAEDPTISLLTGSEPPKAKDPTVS
# Chain of ELF4 (Q99607 whole entry): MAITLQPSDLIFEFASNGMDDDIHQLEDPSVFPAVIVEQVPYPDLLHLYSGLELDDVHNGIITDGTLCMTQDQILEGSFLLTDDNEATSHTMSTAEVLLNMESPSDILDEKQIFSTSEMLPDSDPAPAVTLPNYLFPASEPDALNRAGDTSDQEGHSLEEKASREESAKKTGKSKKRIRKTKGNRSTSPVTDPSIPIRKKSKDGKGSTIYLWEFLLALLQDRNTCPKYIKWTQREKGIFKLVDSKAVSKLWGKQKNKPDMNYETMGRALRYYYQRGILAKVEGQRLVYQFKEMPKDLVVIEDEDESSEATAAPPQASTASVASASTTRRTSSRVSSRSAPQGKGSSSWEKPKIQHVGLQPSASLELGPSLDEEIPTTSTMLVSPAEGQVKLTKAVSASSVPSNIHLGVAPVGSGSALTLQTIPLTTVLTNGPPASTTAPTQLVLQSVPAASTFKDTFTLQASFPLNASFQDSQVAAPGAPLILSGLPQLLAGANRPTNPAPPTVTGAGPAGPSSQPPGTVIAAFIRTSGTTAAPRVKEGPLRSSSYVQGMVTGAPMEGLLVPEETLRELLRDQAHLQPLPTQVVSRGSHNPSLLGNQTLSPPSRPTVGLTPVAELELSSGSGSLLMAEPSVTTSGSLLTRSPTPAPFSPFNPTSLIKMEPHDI
sequence,measurement,setting,value
CTATAT,binding signal,FLI1,"1.38 fold enrichment (6-mer frequency, TF over GST control)"
same,binding signal,ELK1,"1.42 fold enrichment (6-mer frequency, TF over GST control)"
same,binding signal,GABPA,"1.35 fold enrichment (6-mer frequency, TF over GST control)"
same,binding signal,ERG,"1.34 fold enrichment (6-mer frequency, TF over GST control)"
same,binding signal,ELF1,"1.5 fold enrichment (6-mer frequency, TF over GST control)"
same,binding signal,EHF,"1.42 fold enrichment (6-mer frequency, TF over GST control)"
same,binding signal,SPI1,"1.32 fold enrichment (6-mer frequency, TF over GST control)"
same,binding signal,SPIB,"1.47 fold enrichment (6-mer frequency, TF over GST control)"
same,binding signal,ELK3,"1.47 fold enrichment (6-mer frequency, TF over GST control)"
same,binding signal,FEV,"1.44 fold enrichment (6-mer frequency, TF over GST control)"
same,binding signal,ETV5,"1.41 fold enrichment (6-mer frequency, TF over GST control)"
same,binding signal,HSF1,"1.23 fold enrichment (6-mer frequency, TF over GST control)"
same,binding signal,SPIC,"1.47 fold enrichment (6-mer frequency, TF over GST control)"
same,binding signal,ELF4,"1.41 fold enrichment (6-mer frequency, TF over GST control)"
same,binding signal,ELK4,"1.71 fold enrichment (6-mer frequency, TF over GST control)"
same,binding signal,ETV2,"1.22 fold enrichment (6-mer frequency, TF over GST control)"
same,binding signal,ELF3,"1.33 fold enrichment (6-mer frequency, TF over GST control)"
same,binding signal,CRX,"1.3 fold enrichment (6-mer frequency, TF over GST control)"
same,binding signal,ETV1,"1.39 fold enrichment (6-mer frequency, TF over GST control)"
